# Source: PubChem BioAssay AID602410 (Johns Hopkins Ion Channel Center, 2012)
# Screen size: about 340,000 compounds; about 2,800 (0.82%) were called active.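 Rule for the calls: active = B-score under library mean minus 4 SD, starting fluorescence ratio at most library mean plus 5 SD; inactive = the rest.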 Only a selection was taken, and actives are over-represented in it overall.
# Biological target: Potassium channel subfamily K member 3 (Homo sapiens) (UniProt O14649)
# Experiment: blockers of TASK1 two-pore potassium channel – CHO cells, FluxOR thallium flux, B-score, primary screen (AID 602410);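 for B-score: more negative B-score means stronger inhibition of thallium flux through KCNK3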
# Settings: CHO-KCNK3 thallium flux, FluxOR fluorescence, at 10 µM; stronger effect = lower value
# Sequence of Potassium channel subfamily K member 3 (Homo sapiens) (O14649 whole entry, looked up): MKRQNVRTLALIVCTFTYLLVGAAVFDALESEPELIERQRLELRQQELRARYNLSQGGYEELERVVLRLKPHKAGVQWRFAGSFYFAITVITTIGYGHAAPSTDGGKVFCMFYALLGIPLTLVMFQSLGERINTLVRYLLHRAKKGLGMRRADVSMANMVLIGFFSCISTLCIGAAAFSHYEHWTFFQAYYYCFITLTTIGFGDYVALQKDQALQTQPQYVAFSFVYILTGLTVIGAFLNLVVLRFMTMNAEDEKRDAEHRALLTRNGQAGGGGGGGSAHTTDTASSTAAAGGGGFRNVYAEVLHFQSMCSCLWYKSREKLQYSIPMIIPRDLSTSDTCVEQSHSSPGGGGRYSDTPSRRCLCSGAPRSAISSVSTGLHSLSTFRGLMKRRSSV
row,Compound,B-score
1,COC(=O)c1ccc(CNC(=O)C2CCC(=O)N(Cc3ccccn3)C2)cc1 (stereo not drawn),inactive
2,O=C(CSc1nnc2n1CCCN2)c1ccccc1,inactive
3,COc1ccc(-c2cc(C(=O)N(C)Cc3ccc(OC)c(OC)c3OC)c3ccccc3n2)cc1OC,inactive
4,O=C(Nc1ccccc1N1CCCC1)c1ccc2ccccc2c1,-8.97 (active)
5,Cc1ccccc1NC(=O)CSc1nc2ccc(Nc3nc(N4CCOCC4)nc(N4CCOCC4)n3)cc2s1,inactive
6,CC(Nc1nc(N2CCOCC2)nc2ccccc12)c1ccccc1 (stereo not drawn),inactive
7,COC(=O)c1cc2c(ccn2C)n1C,inactive
8,Cc1ccc(NC(=O)COC(=O)C2CC2)cc1S(=O)(=O)N1CCOCC1,inactive
9,COc1ccc(NC(=O)c2cc3nc(-c4ccccc4)cc(C)n3n2)cc1OC,inactive
10,C#CC(C)(C)NC(=O)c1cnc(-c2ccccc2)nc1-c1ccccc1,inactive
11,Cc1c(S(=O)(=O)NC(C)c2ccccc2)c(=O)n(C)c(=O)n1C (stereo not drawn),inactive
12,O=C(CCl)Nc1ccc(Sc2ccc(NC(=O)CCl)cc2)cc1,inactive
13,O=C(c1cccc(S(=O)(=O)Nc2ccccc2Cl)c1)N1CCN(C(=O)c2ccco2)CC1,inactive
14,COc1ccc(OC)c(C(c2nnnn2C(C)(C)C)N2CCc3ccccc3C2)c1 (stereo not drawn),inactive
15,COc1ccccc1NC(=O)CCC(=O)N1CC(C)Oc2ccc(C)cc21 (stereo not drawn),inactive
16,N#Cc1ccc(S(=O)(=O)NCC(=O)OCC(=O)NCCc2ccccc2)cc1,-11.3 (active)
17,CC(C)N1C(=O)N(c2ccccc2)C(C)(O)CC1(C)C (stereo not drawn),inactive
18,COc1ccc(NC(=O)CN(C)C(=O)/C=C/c2cn(Cc3ccccc3)nc2-c2cccnc2)cc1,inactive
19,Cc1ccc(CSc2nc3[nH]ncc3c(=O)[nH]2)cc1,inactive
20,COc1cc(C(c2c(NC(=O)c3ccco3)sc(C)c2C)N2CCOCC2)cc(OC)c1OC (stereo not drawn),inactive
21,CC(C)(C)OC(=O)Nc1ccc([C@@H](NC(=O)OC(C)(C)C)C(=O)OC(C)(C)C)cc1,inactive

row,Compound,B-score
1,CN(C)CCN(C(=O)C1CCCCC1)c1nc2cc3c(cc2s1)OCO3,inactive
2,CCOC(=O)N1CCN(C(=O)c2ccc3c(c2)N(Cc2ccc(C)cc2)CCS3)CC1,inactive
3,O=C(COC(=O)Cc1ccccc1F)NCCc1ccccc1,inactive
4,Cc1cc2oc(=O)cc(CN(C)Cc3ccc(OC(F)F)cc3)c2cc1Cl,-10.4 (active)
5,O=P(c1cccs1)(c1cccs1)c1cccs1,inactive
6,O=C(NC(=S)Nc1ccccc1N1CCCCC1)c1ccc(F)cc1,inactive
7,Cc1c(NS(=O)(=O)c2ccc(NC3CCCC3)c([N+](=O)[O-])c2)c(=O)n(-c2ccccc2)n1C,inactive
8,COc1ccccc1C(=O)Nc1ccccc1C(=O)Nc1ccccc1,inactive
9,O=C1C(Cl)=C(Oc2ccccc2)C(=O)c2ccccc21,inactive
10,CCCCc1ccc(NC(=O)NCc2cccnc2)cc1,inactive
11,O=C(CSc1nc(Nc2ccccc2)nc(N2CCOCC2)n1)Nc1cc(Cl)ccc1O,-11.6 (active)
12,CC(=O)N1c2ccc(S(=O)(=O)N3CCC(C(=O)N4CCN(c5ccccc5)CC4)CC3)cc2CC1C (stereo not drawn),inactive
13,COc1cc(/C=C(\C#N)c2nc3ccccc3[nH]2)ccc1O,-8.85 (active)
14,COc1ccc(C(C)=O)cc1COc1ccc(Cl)c(C)c1,-10.4 (active)
15,CC1(c2ccccc2)NC(=O)N(CC(=O)Nc2cc(Cl)ccc2N2CCOCC2)C1=O (stereo not drawn),inactive
16,CCOC(=O)C1CCCN(C(=O)c2sc3nc(C)nc(N4CCOCC4)c3c2C)C1 (stereo not drawn),inactive
17,COC(=O)c1ccc(COC(=O)C2CCN(S(=O)(=O)c3c(Cl)cccc3Cl)CC2)o1,-10.8 (active)
18,COc1ccc(C(C(=O)NC(C)(C)C)N(C(=O)Cn2nnc3ccccc32)c2ccc(C(C)=O)cc2)cc1O (stereo not drawn),inactive
19,CC(C)n1c(O)c(N=Nc2ccccn2)c2ccccc21,inactive
20,C/C(=N/NC(=O)c1ccn(C)n1)c1ccncc1,inactive
21,C=CCN1CN(S(=O)(=O)c2ccc(OC)cc2)c2nc3ccccc3nc21,inactive

row,Compound,B-score
1,CCc1nnc(NC(=O)c2cc(S(=O)(=O)N3CCCCC3)ccc2C)s1,inactive
2,CCOc1ccc2oc(C(=O)N(CC)CC(=O)Nc3ccc(NC(C)=O)cc3)c(C)c2c1,inactive
3,Cc1onc(-c2ccccc2)c1C(=O)N=C(N)c1ccc(Cl)cc1,inactive
4,CCN(C[C@H]1N[C@@](CC)(C(=O)OC)[C@H]2C(=O)N(Cc3ccccc3)C(=O)[C@@H]12)S(=O)(=O)c1ccccc1,inactive
5,Cc1cc(C)c(C#N)c(SCc2ccc3c(c2)OCO3)n1,-11.2 (active)
6,COC(=O)COc1ccc2c(c1C)O/C(=C\c1ccco1)C2=O,inactive
7,COc1ccc(-c2c(NC(=O)c3ccco3)oc3ccc(Cl)cc3c2=O)cc1,inactive
8,CCCCCC(O)c1cccc(OCc2ccc3ccccc3n2)c1 (stereo not drawn),-9.81 (active)
9,O=C(C(c1ccccc1)c1ccccc1)N1CCN(CC(O)COc2ccccc2)CC1 (stereo not drawn),inactive
10,Cn1ccnc1-c1nnn(-c2ccc(F)cc2)n1,inactive
11,Cc1ccc(C(=O)NNC(=O)CSc2nnc3ccccn23)cc1,inactive
12,COc1ccc(Cl)cc1NC(=O)NC(C)C(C)(C)C (stereo not drawn),inactive
13,CC(C(=O)NCC1CCCCC1)N(C)Cc1cccc(Cl)c1 (stereo not drawn),-8.9 (active)
14,CC1CCCCC12NC(=O)N(CC(=O)OCc1c(F)cccc1Cl)C2=O (stereo not drawn),inactive
15,O=S(=O)(NC1CCCCC1N1CCN(c2ccccc2F)CC1)c1ccccc1 (stereo not drawn),-9.12 (active)
16,CCCCCCCCCCCCN1C(=O)CSC1c1cccnc1 (stereo not drawn),-18.4 (active)
17,CCN(CC)C(=O)CN(c1cccc(OC)c1)S(=O)(=O)c1ccc(C)cc1,inactive
18,O=Cc1c(Cl)cccc1Cl,inactive
19,Cc1ccc2nc(N3C(=O)C(O)=C(C(=O)c4ccco4)C3c3cccc(O)c3)sc2c1 (stereo not drawn),inactive
20,O=C(NC1Cc2ccccc2C1)c1cc(COc2cccc(C(F)(F)F)c2)on1,inactive
21,COc1ccc(C)cc1NC(=O)CNCc1cccs1,inactive
